Reference: PubChem BioAssay (EPA / NIEHS)
“And” between values parts separate entries of the source, which are not always exact repeats. Equal entries are not always repeated. Results filed as inconclusive are left out. The source holds several records for some structures; these can differ, active in one and inactive in another. The source made the active and inactive calls. The calls were made as follows, unless noted: active = hit-call score of the fitted dose curve at least 0.9, where 1 is the maximum; inconclusive = response in the unintended direction; inactive = score below 0.9.

Experiments:
[1] = read-out: Transforming Growth Factor (TGFA), TGFA (gene 7039); experiment: LTEA_HepaRG_TGFA: Life Technologies and Expression Analysis (LTEA) Assay for Transforming Growth Factor (TGFA) using HepaRG (AID 2283532; active = hit-call score of the fitted dose curve at least 0.9, where 1 is the maximum; inactive = score below 0.9); settings: mRNA level, 48 h; actives raise or lower the signal
Procedure, shortened: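 Differentiated human HepaRG cells, plated 48 h then switched to serum-free induction medium, were exposed in duplicate for 48 h to 8-point half-log series from 100 uM in 0.5% DMSO. TGFA mRNA measured by qRT-PCR, normalized to ACTB/GAPDH/POLR2A, bidirectional fit versus DMSO.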

[2] = read-out: Transforming Growth Factor (TGFB1), TGFB1 (gene 7040); experiment: LTEA_HepaRG_TGFB1: Life Technologies and Expression Analysis (LTEA) Assay for Transforming Growth Factor (TGFB1) Transporter using HepaRG (AID 2283533; active = hit-call score of the fitted dose curve at least 0.9, where 1 is the maximum; inactive = score below 0.9); settings: mRNA level, 48 h; actives raise or lower the signal
Procedure, shortened: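 TGFB1 transcript measured by qRT-PCR with normalisation to three housekeeping genes (ACTB, GAPDH, POLR2A); human HepaRG line treated in duplicate for 48 hr with an 8-point series topping at 100 uM, 0.5% DMSO vehicle, bidirectionally fitted.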

TIMP1, TIMP1 (gene 7076) = experiment: LTEA_HepaRG_TIMP1: Life Technologies and Expression Analysis (LTEA) Assay for TIMP1 using HepaRG (AID 2283534; active = hit-call score of the fitted dose curve at least 0.9, where 1 is the maximum; inactive = score below 0.9); settings: mRNA level, 48 h; actives raise or lower the signal
Procedure, shortened: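 Bidirectional change in TIMP1 transcript versus 0.5% DMSO, measured by TaqMan qRT-PCR with three housekeeping genes for normalization. HepaRG human liver cells dosed 48 h in duplicate, top concentration 100 uM with half-log dilutions.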

[3] = read-out: Tumor necrosis factor receptor 1 (TNFRSF1A), TNFRSF1A (gene 7132); experiment: LTEA_HepaRG_TNFRSF1A: Life Technologies and Expression Analysis (LTEA) Assay for Tumor necrosis factor receptor 1 (TNFRSF1A) using HepaRG (AID 2283535; active = hit-call score of the fitted dose curve at least 0.9, where 1 is the maximum; inactive = score below 0.9); settings: mRNA level, 48 h; actives raise or lower the signal
Procedure, shortened: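 mRNA measured by qRT-PCR (TaqMan, Fluidigm arrays) against ACTB/GAPDH/POLR2A housekeepers after 48 h chemical exposure of HepaRG cells. Top concentration 100 uM, half-log 8-point series, duplicates; vehicle 0.5% DMSO, both fit directions.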

[4] = read-out: Thyroid Hormone Responsive (THRSP), THRSP (gene 7069); experiment: LTEA_HepaRG_THRSP: Life Technologies and Expression Analysis (LTEA) Assay for Thyroid Hormone Responsive (THRSP) using HepaRG (AID 2283536; active = hit-call score of the fitted dose curve at least 0.9, where 1 is the maximum; inactive = score below 0.9); settings: mRNA level, 48 h; actives raise or lower the signal
Procedure, shortened: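 Differentiated human HepaRG cells were exposed in duplicate for 48 h in serum-free induction medium to eight concentrations (top 100 uM, half-log steps, 0.5% DMSO). Expression was quantified by TaqMan qRT-PCR, normalized to ACTB, GAPDH and POLR2A, with bidirectional fitting against DMSO.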

[5] = read-out: Cellular tumor antigen p53 (Homo sapiens) (UniProt P04637); experiment: LTEA_HepaRG_TP53: Life Technologies and Expression Analysis (LTEA) Assay for Tumor Protein P53 (TP53) using HepaRG (AID 2283537; active = hit-call score of the fitted dose curve at least 0.9, where 1 is the maximum; inactive = score below 0.9); settings: mRNA level, 48 h; actives raise or lower the signal
Procedure, shortened: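 TP53 transcript measured by qRT-PCR, normalized to three housekeeping genes, after 48 h treatment of human HepaRG cultures with chemicals from 100 uM downward in half-log steps (0.5% DMSO vehicle, serum-free induction medium). Up- or down-regulation fitted against DMSO.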

[6] = read-out: UDP glucuronosyltransferase (UGT1A1), UGT1A1 (gene 54658); experiment: LTEA_HepaRG_UGT1A1: Life Technologies and Expression Analysis (LTEA) Assay for UDP glucuronosyltransferase (UGT1A1) using HepaRG (AID 2283538; active = hit-call score of the fitted dose curve at least 0.9, where 1 is the maximum; inactive = score below 0.9); settings: mRNA level, 48 h; actives raise or lower the signal
Procedure, shortened: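 Human liver HepaRG cultures receive test chemical for 48 h, up to 100 uM in 0.5% DMSO, with phenobarbital induction controls. UGT1A1 mRNA is measured by qRT-PCR and normalized to ACTB, GAPDH and POLR2A.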

[7] = read-out: UDP glucuronosyltransferase (UGT1A6), UGT1A6 (gene 54578); experiment: LTEA_HepaRG_UGT1A6: Life Technologies and Expression Analysis (LTEA) Assay for UDP glucuronosyltransferase (UGT1A6) using HepaRG (AID 2283539; active = hit-call score of the fitted dose curve at least 0.9, where 1 is the maximum; inactive = score below 0.9); settings: mRNA level, 48 h; actives raise or lower the signal
Procedure, shortened: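 Expression was quantified by TaqMan qRT-PCR on Fluidigm arrays with ACTB/GAPDH/POLR2A normalization and bidirectional fitting against 0.5% DMSO. HepaRG cells (~100,000/well) were treated in duplicate for 48 h at eight half-log concentrations up to 100 uM in serum-free induction medium.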

[8] = read-out: X-box binding protein 1 (XBP1), XBP1 (gene 7494); experiment: LTEA_HepaRG_XBP1: Life Technologies and Expression Analysis (LTEA) Assay for X-box binding protein 1 (XBP1) using HepaRG (AID 2283540; active = hit-call score of the fitted dose curve at least 0.9, where 1 is the maximum; inactive = score below 0.9); settings: mRNA level, 48 h; actives raise or lower the signal
Procedure, shortened: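 XBP1 transcript by qRT-PCR (housekeeping-normalized: ACTB, GAPDH, POLR2A) after 48 h chemical treatment of HepaRG cells, 8-point half-log series topping at 100 uM, vehicle 0.5% DMSO. Gain and loss of signal fitted relative to DMSO.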

[9] = LTEA_HepaRG_LDH_cytotoxicity: Cytotoxicity Assessment in the Life Technologies and Expression Analysis (LTEA) Assay (AID 2283563);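 as to AC50: LDH activity released into spent culture medium as a marker of cell death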
Procedure, shortened: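 LDH release into culture medium read after 48 h chemical treatment of HepaRG cells. Duplicate wells, eight-point half-log series topping at 100 uM, 0.5% DMSO vehicle and baseline.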

[10] = ATG_XTT_Cytotoxicity: Cytotoxicity Assessment in the Attagene TRANS-FACTORIAL HepG2 Assay (AID 2283584);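 as to AC50: cells exposed to compound for 24 h before reading; active means loss of viability signal versus DMSO baseline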
Procedure, shortened: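 Viability endpoint from XTT after 24 h chemical exposure of reporter-transfected human HepG2 liver cells; signal loss fitted relative to DMSO negative control.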

[11] = TOX21_p53_BLA_p2_viability: Viability Assessment in the Tox21 HCT-116 p53 Agonism Beta-lactamase Assay, Phase 2 (AID 2283591);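 also: compound exposure lasted 16 h at 37 °C; actives lower the ATP signal meaning cytotoxicity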
Procedure, shortened: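 HCT-116 p53-bla cells (4000/well) rested 5 h at 37C, then received compounds in DMSO (217-fold dilution) for 16 h at 37C, 5% CO2. After the CCF4 read, CellTiter-Glo was added; ATP luminescence was read after 30 min at room temperature.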

[12] = molecular target: Cellular tumor antigen p53 (Homo sapiens) (UniProt P04637); experiment: TOX21_p53_BLA_p2_ratio: Tox21 HCT-116 p53 Agonism Beta-lactamase Assay, Ratio, Phase 2 (AID 2283592)
Cellular tumor antigen p53 (Homo sapiens), sequence (P04637 whole entry, looked up): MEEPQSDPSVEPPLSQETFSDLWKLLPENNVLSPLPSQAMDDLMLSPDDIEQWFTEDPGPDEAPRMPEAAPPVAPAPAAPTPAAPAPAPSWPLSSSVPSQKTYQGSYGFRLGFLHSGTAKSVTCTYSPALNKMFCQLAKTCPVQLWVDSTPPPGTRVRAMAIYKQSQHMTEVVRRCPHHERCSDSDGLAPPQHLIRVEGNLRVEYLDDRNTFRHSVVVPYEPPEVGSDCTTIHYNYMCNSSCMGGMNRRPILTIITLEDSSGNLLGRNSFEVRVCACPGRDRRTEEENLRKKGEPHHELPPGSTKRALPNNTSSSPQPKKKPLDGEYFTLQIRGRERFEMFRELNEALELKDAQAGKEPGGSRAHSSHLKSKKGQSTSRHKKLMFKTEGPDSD
Procedure, shortened: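 Gain-of-signal p53 agonism was scored from the beta-lactamase FRET ratio (460/530 nm, 405 nm excitation) in HCT116 cells treated 16 h at 37C, 5% CO2, with DMSO serving as negative control and baseline.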

[13] = molecular target: Cellular tumor antigen p53 (Homo sapiens) (UniProt P04637); experiment: TOX21_p53_BLA_p3_ratio: Tox21 HCT-116 p53 Agonism Beta-lactamase Assay, Ratio, Phase 3 (AID 2283596)
Procedure, shortened: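 HCT116 p53-bla cells (4000/well) given compound in DMSO (217-fold dilution) after 5 h, incubated 16 h at 37C. CCF4-AM substrate 2 h at room temperature; 460/530 nm emission ratio, gain fitted against DMSO.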

[14] = TOX21_p53_BLA_p4_viability: Viability Assessment in the Tox21 HCT-116 p53 Agonism Beta-lactamase Assay, Phase 4 (AID 2283597);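 also: hits lower the luminescence signal meaning cytotoxicity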
Procedure, shortened: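 Following a 16 h exposure at 37C, the treated HCT116 wells were first read for the FRET ratio. They were then lysed with CellTiter-Glo, and ATP luminescence was recorded after 30 min at room temperature.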

[15] = molecular target: Cellular tumor antigen p53 (Homo sapiens) (UniProt P04637); experiment: TOX21_p53_BLA_p5_ratio: Tox21 HCT-116 p53 Agonism Beta-lactamase Assay, Ratio, Phase 5 (AID 2283599)
Procedure, shortened: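 HCT-116 cells carrying a p53-inducible beta-lactamase reporter were seeded at 4000 cells/well and dosed after 5 h with compound in DMSO (217-fold dilution). After 16 h at 37C, CCF4-AM substrate was added for 2 h, and the 460/530 nm emission ratio was scored as gain-of-signal versus DMSO.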

[16] = TOX21_p53_BLA_p5_viability: Viability Assessment in the Tox21 HCT-116 p53 Agonism Beta-lactamase Assay, Phase 5 (AID 2283600)
Procedure, shortened: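 After the 460/530 nm beta-lactamase measurement, the wells received an ATP-detection luciferase reagent; signal was read 30 min later at RT. Compound treatment lasted 16 h on cells pre-incubated 5 h post-seeding.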

[17] = molecular target: Cellular tumor antigen p53 (Homo sapiens) (UniProt P04637); experiment: TOX21_p53_BLA_p4_ratio: Tox21 HCT-116 p53 Agonism Beta-lactamase Assay, Ratio, Phase 4 (AID 2283601)
Procedure, shortened: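 HCT116 cells carrying an inducible beta-lactamase reporter were plated at 4000 cells/well, rested 5 h, then exposed to compounds in DMSO (217-fold dilution) for 16 h at 37C. CCF4-AM substrate was loaded 2 h at room temperature; 460/530 nm emission ratio scored gain-of-signal versus DMSO.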

[18] = Tanguay_ZF_120hpf_MORT_legacy: (Legacy) Oregon State University Tanguay Lab 120 Hour Post-fertilization zebrafish Assay for Mortality (AID 2283633)
Procedure, shortened: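 Static waterborne exposure from 6 to 120 hpf at 28C of single dechorionated wild-type (5D) embryos per well, 0.64% DMSO final. Death recorded present/absent by brightfield at 24 and 120 hpf.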

[19] = TOX21_p53_BLA_p3_viability: Viability Assessment in the Tox21 HCT-116 p53 Agonism Beta-lactamase Assay, Phase 3 (AID 2283593);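 also: cells exposed to compound for 16 h before reading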
Procedure, shortened: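 HCT-116 cells (4000/well) rested 5 h at 37C, then got DMSO compounds by pin tool (217-fold dilution) for 16 h at 37C, 5% CO2. After the bla read, CellTiter-Glo was added and luminescence read at 30 min, room temperature.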

Measured: AC50

CCCCOC(=O)c1ccc(O)cc1
not listed: [19]
inactive: all other assays above

c1ccc2ccccc2c1
active: [6] 17.4 µM
not listed: [14] | [17]
inactive: all other assays above

O=c1[nH]sc2ccccc12
not listed: [17]
inactive: all other assays above

Cc1c2ccccc2c(C)c2c1ccc1ccccc12
active: [1] 63.3 µM | [2] 35 µM | [4] 75.4 µM | [5] 54.1 µM | [6] 0.714 µM | [7] 35 µM | [10] 56.2 µM | [12] 14.6 µM and 37.7 µM | [19] 61.5 µM | [13] 29.5 µM and 52.5 µM | [14] 56.3 µM | [15] 41.7 µM
inactive: TIMP1, TIMP1 (gene 7076) | [3] | [8] | [9] | [10] | [11] | [19] | [14] | [15] | [16] | [18]

c1ccc(C[n+]2cccc3ccccc32)cc1
active: [1] 63 µM | [3] 27.3 µM | [4] 50 µM | [5] 35.7 µM | [6] 26 µM | [9] 34.4 µM
not listed: [14]
inactive: all other assays above

CN1C(=O)N(c2ccccc2Br)Cc2cnc(Nc3ccc4c(c3)OCC(CO)O4)nc21 (stereo not given)
active: [2] 24.2 µM | TIMP1, TIMP1 (gene 7076) 11.9 µM | [3] 83.7 µM | [6] 85.6 µM | [7] 81.5 µM | [9] 67.9 µM | [11] 70.4 µM | [12] 4.26 µM | [13] 13.8 µM | [14] 46.1 µM | [15] 13.6 µM | [17] 14.2 µM
inactive: [1] | [4] | [5] | [8] | [10] | [16] | [18]

O=C1CCC(C2CCCCC2)CC1
not listed: [17]
inactive: all other assays above

Clc1ccccc1C(c1ccccc1)(c1ccccc1)n1ccnc1
inactive: TIMP1, TIMP1 (gene 7076) | [3] | [8] | [11] | [13] | [15] | [16] | [18]
active: [1] 23.2 µM | [2] 91.9 µM | [4] 29.9 µM | [5] 28 µM | [6] 28 µM | [7] 15.8 µM | [9] 70.7 µM | [10] 24.2 µM | [11] 58.2 µM | [12] 64.8 µM and 19 µM | [13] 74.1 µM | [14] 34.5 µM and 15.3 µM | [15] 86.2 µM | [16] 85.1 µM | [17] 60.2 µM and 16.6 µM

CCCCCCCCCCCO
not listed: [17] | [19]
inactive: all other assays above

O=C1c2ccccc2C(=O)N1CCc1noc(-c2ccc(CN3CCCCCC3)s2)n1
active: [6] 17.8 µM
not listed: [17] | [19]
inactive: all other assays above
